# Reference: the supplement of paper PMC8728848
# The sample as a whole holds a higher share of the strongest signals than the screen did.
# Columns and labels:
# Test in all cases: glycan array binding signal (z-score within array); higher = stronger binding
# Settings in all cases: glycan notation: IUPAC condensed, linker removed
# [1] = biological target: Gal(b1-4)GlcNAc(b1-2)Man(a1-3)[Gal(b1-4)GlcNAc(b1-2)Man(a1-6)]Man(b1-4)GlcNAc(b1-4)GlcNAc
# How it was run: (§1)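 From the Consortium for Functional Glycomics database, 3228 arrays were curated, keeping only those whose protein sequence was available. Binding is given as a within-array Z-score averaged across arrays sharing a protein sequence and across linkers. Negative Z-scores can be read as non-binding.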
# [2] = biological target: Gal(b1-4)GlcNAc(b1-2)Man(a1-3)[GlcNAc(b1-2)Man(a1-6)]Man(b1-4)GlcNAc(b1-4)GlcNAc
# How it was run: as §1
# [3] = biological target: Gal(b1-4)GlcNAc(b1-2)[Gal(b1-4)GlcNAc(b1-4)]Man(a1-3)[GlcNAc(b1-4)][Gal(b1-4)GlcNAc(b1-2)[Gal(b1-4)GlcNAc(b1-6)]Man(a1-6)]Man(b1-4)GlcNAc(b1-4)GlcNAc
# How it was run: as §1
# [4] = biological target: Gal(b1-4)GlcNAc(b1-3)Gal(b1-3)GalNAc
# How it was run: as §1
# [5] = biological target: Gal(b1-4)GlcNAc(b1-3)Gal(b1-4)Glc
# How it was run: as §1
# [6] = biological target: Gal(b1-4)GlcNAc(b1-3)Gal(b1-4)GlcNAc(b1-3)Gal(b1-4)GlcNAc(b1-3)Gal(b1-4)GlcNAc(b1-3)Gal(b1-4)GlcNAc(b1-2)[Gal(b1-4)GlcNAc(b1-3)Gal(b1-4)GlcNAc(b1-3)Gal(b1-4)GlcNAc(b1-3)Gal(b1-4)GlcNAc(b1-3)Gal(b1-4)GlcNAc(b1-6)]Man(a1-6)[Gal(b1-4)GlcNAc(b1-3)Gal(b1-4)GlcNAc(b1-3)Gal(b1-4)GlcNAc(b1-3)Gal(b1-4)GlcNAc(b1-3)Gal(b1-4)GlcNAc(b1-2)Man(a1-3)]Man(b1-4)GlcNAc(b1-4)[Fuc(a1-6)]GlcNAc
# How it was run: as §1
# [7] = biological target: Gal(b1-4)GlcNAc(b1-6)[Gal(b1-4)GlcNAc(b1-3)]GalNAc
# How it was run: as §1
# Gal6S(b1-4)Glc6S = biological target: Gal6S(b1-4)Glc6S
# How it was run: as §1
# [8] = biological target: GalNAc(b1-3)Gal(a1-4)Gal(b1-4)GlcNAc(b1-3)Gal(b1-4)Glc
# How it was run: as §1
# [9] = biological target: GalNAc(b1-4)GlcNAc(b1-2)Man(a1-3)[GalNAc(b1-4)GlcNAc(b1-2)Man(a1-6)]Man(b1-4)GlcNAc(b1-4)GlcNAc
# How it was run: as §1
# Glc(b1-4)Glc = biological target: Glc(b1-4)Glc
# How it was run: as §1
# [10] = biological target: GlcNAc(a1-4)Gal(b1-4)GlcNAc(b1-3)Gal(b1-4)[Fuc(a1-3)]GlcNAc(b1-3)Gal(b1-4)[Fuc(a1-3)]GlcNAc
# How it was run: as §1
# [11] = biological target: GlcNAc(b1-2)[GlcNAc(b1-4)]Man(a1-3)[GlcNAc(b1-4)][GlcNAc(b1-2)[GlcNAc(b1-6)]Man(a1-6)]Man(b1-4)GlcNAc(b1-4)GlcNAc
# How it was run: as §1
# [12] = biological target: GlcNAc(b1-3)Gal(b1-4)GlcNAc(b1-3)Gal(b1-4)GlcNAc(b1-3)GalNAc
# How it was run: as §1
# [13] = biological target: Neu5Ac(a2-3)Gal(b1-3)GalNAc(b1-3)Gal(a1-4)Gal(b1-4)Glc
# How it was run: as §1
# [14] = biological target: Neu5Ac(a2-3)Gal(b1-3)GlcNAc(b1-3)GalNAc
# How it was run: as §1
# [15] = biological target: Neu5Ac(a2-3)Gal(b1-4)GlcNAc(b1-2)[Neu5Ac(a2-3)Gal(b1-4)GlcNAc(b1-6)]Man(a1-6)[Neu5Ac(a2-3)Gal(b1-4)GlcNAc(b1-2)Man(a1-3)]Man(b1-4)GlcNAc(b1-4)GlcNAc
# How it was run: as §1
# [16] = biological target: Neu5Ac(a2-3)Gal(b1-4)GlcNAc(b1-3)Gal(b1-4)GlcNAc(b1-3)Gal(b1-4)GlcNAc(b1-2)Man(a1-3)[Neu5Ac(a2-3)Gal(b1-4)GlcNAc(b1-3)Gal(b1-4)GlcNAc(b1-3)Gal(b1-4)GlcNAc(b1-2)Man(a1-6)]GalNAc
# How it was run: as §1
# [17] = biological target: Neu5Ac(a2-3)[GalNAc(b1-4)]Gal(b1-4)Glc
# How it was run: as §1
# [18] = biological target: Neu5Ac(a2-6)Gal(b1-4)GlcNAc(b1-2)Man(a1-3)[Man(a1-6)]Man(b1-4)GlcNAc(b1-4)GlcNAc
# How it was run: as §1
# [19] = biological target: Neu5Ac(a2-6)Gal(b1-4)GlcNAc(b1-2)Man(a1-3)[Neu5Ac(a2-3)Gal(b1-4)GlcNAc(b1-2)Man(a1-6)]Man(b1-4)GlcNAc(b1-4)GlcNAc
# How it was run: as §1
# [20] = biological target: Neu5Ac(a2-6)Gal(b1-4)GlcNAc(b1-2)[Neu5Ac(a2-6)Gal(b1-4)GlcNAc(b1-4)]Man(a1-3)[GlcNAc(b1-4)][Neu5Ac(a2-6)Gal(b1-4)GlcNAc(b1-2)[Neu5Ac(a2-6)Gal(b1-4)GlcNAc(b1-6)]Man(a1-6)]Man(b1-4)GlcNAc(b1-4)GlcNAc
# How it was run: as §1
# [21] = biological target: Neu5Ac(a2-6)Gal(b1-4)GlcNAc(b1-3)Gal(b1-4)GlcNAc(b1-3)GalNAc
# How it was run: as §1
# [22] = biological target: Neu5Ac(a2-6)Gal(b1-4)GlcNAc(b1-6)[Gal(b1-3)GlcNAc(b1-3)]Gal(b1-4)Glc
# How it was run: as §1
# [23] = biological target: Neu5Ac(a2-6)Gal(b1-4)GlcNAc(b1-6)[Gal(b1-3)]GalNAc
# How it was run: as §1
# [24] = biological target: Neu5Ac(a2-8)Neu5Ac(a2-8)Neu5Ac(a2-8)Neu5Ac(a2-3)[GalNAc(b1-4)]Gal(b1-4)Glc
# How it was run: as §1
# [25] = biological target: Neu5Gc(a2-8)Neu5Gc(a2-3)Gal(b1-4)GlcNAc
# How it was run: as §1
binder,measurement,setting,value
PX14343C-bfa-541-26-541 (Bacteroides fragilis) (protein) KAPLDEIADDSFWSDETLVKYYVNDLYSEISVDGLQLQENRSDNSVSAQRDKYRASWFKFNYDMVSASDPQDDDVWEDYYVKVRKCNRFFERIGTSTIEESEKSRLTGEVHFLRAMFYFEMVKRYGGVILLDKVLTMEDNWEIPRSSEKECYDFILEDLKKATEMLPASYGSREKGRATKGAAYALKSRVELYDKRYEDVIKSCAEVYKLGYELVDGTTPEKYRSIWWTTNKDNKEIIFDVQYKSPDVYNNMMVCNMVTYINDKYGDRGWGGLGPTQELIDAFEMADGTPATQYSQAPADQVFDINTCGIYEGREPRFYANIVFHGSQIFFNADKGAVTVDRYLMDTPDKGDGSLTGYNVWKWIDYDNYNYPYAGAGSPDFSTNWIILRYAEIYLNDAEARLETGDVEGARKAVNMIRQRVGLPDLTESDPEKLRELIRKERRIEFAFEEQRFYDVRRWKIGPETQTTLHGVRFVSPTEFKVTKTDIRTWNDRLYLTPVPHDEIVRSSVLKQNLGY,glycan array binding signal (z-score),[1],-1.05
same,glycan array binding signal (z-score),[2],-1.28
same,glycan array binding signal (z-score),[3],3.53
same,glycan array binding signal (z-score),[4],-0.401
same,glycan array binding signal (z-score),[5],0.261
same,glycan array binding signal (z-score),[6],0.758
same,glycan array binding signal (z-score),[7],0.249
same,glycan array binding signal (z-score),Gal6S(b1-4)Glc6S,1.46
same,glycan array binding signal (z-score),[8],-0.667
same,glycan array binding signal (z-score),[9],3.4
same,glycan array binding signal (z-score),Glc(b1-4)Glc,-0.686
same,glycan array binding signal (z-score),[10],1.91
same,glycan array binding signal (z-score),[11],0.147
same,glycan array binding signal (z-score),[12],-0.553
same,glycan array binding signal (z-score),[13],0.978
same,glycan array binding signal (z-score),[14],0.246
same,glycan array binding signal (z-score),[15],0.43
same,glycan array binding signal (z-score),[16],5.05
same,glycan array binding signal (z-score),[17],3.41
same,glycan array binding signal (z-score),[18],3.29
same,glycan array binding signal (z-score),[19],0.23
same,glycan array binding signal (z-score),[20],-0.339
same,glycan array binding signal (z-score),[21],-0.036
same,glycan array binding signal (z-score),[22],5.89
same,glycan array binding signal (z-score),[23],-0.647
same,glycan array binding signal (z-score),[24],1.9
same,glycan array binding signal (z-score),[25],-0.342
